L3MBTL1 block: blocks human L3MBTL1. AID 485360. AlphaScreen L3MBTL1–H3K9me1 peptide binding. Q9Y468. 230,000 compounds, 0.66% hits. Potency, µM (series often up to 57.1 µM), for the others: at the top dose activity, negative = inhibition, most hits filed as inhibitors; also: % is scaled to controls: 0 for no effect and ±100 for the full control effect; nearly all actives have a fitted effect of over 60% in size
Target sequence (Q9Y468 whole entry, looked up): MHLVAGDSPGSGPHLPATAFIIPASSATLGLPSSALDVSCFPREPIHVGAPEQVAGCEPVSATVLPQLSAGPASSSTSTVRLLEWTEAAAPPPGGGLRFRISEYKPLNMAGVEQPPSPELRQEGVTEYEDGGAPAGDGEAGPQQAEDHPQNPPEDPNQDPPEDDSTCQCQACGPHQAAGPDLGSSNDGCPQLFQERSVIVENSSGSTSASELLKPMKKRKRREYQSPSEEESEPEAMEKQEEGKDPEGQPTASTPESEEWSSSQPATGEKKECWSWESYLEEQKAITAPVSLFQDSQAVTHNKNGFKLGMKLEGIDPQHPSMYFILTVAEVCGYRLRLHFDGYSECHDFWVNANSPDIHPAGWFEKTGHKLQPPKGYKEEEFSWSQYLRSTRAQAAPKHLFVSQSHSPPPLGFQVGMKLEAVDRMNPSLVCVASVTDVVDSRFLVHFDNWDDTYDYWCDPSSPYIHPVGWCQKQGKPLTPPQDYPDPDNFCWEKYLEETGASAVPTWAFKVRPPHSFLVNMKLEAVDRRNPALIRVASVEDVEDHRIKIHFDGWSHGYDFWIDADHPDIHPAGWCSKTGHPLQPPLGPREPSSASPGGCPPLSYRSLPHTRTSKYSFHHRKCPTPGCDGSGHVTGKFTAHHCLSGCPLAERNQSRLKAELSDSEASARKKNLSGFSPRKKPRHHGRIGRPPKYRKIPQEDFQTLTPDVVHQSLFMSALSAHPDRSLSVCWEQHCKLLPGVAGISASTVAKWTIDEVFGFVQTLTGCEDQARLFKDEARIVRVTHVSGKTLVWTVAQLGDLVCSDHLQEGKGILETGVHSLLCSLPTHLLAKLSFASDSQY
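L3MBTL1 (50 nM) pre-complexed 30 min with biotinylated H3(1-15)K9me1 peptide (75 nM), then compounds added for 30 min at room temperature; AlphaScreen streptavidin donor/nickel chelate acceptor beads (10 ug/mL final) read after 30 min dark incubation.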
Sfp inh: blocks B. subtilis Sfp PPTase activity; Potency, µM, for the others: largest response in the series, negative = inhibition, usual class: inhibitors; Q9F4F7; Biochemical Sfp PPTase activity, qHTS; AID 1490; 310,000 compounds, 3.5% hits;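 also: the enzyme is Sfp with the accession as filed and its product quenches rhodamine fluorescence; 0% = enzyme reaction without inhibitor and -100% = no enzyme wells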
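With Hepes-Na pH 7.6 buffer containing 10 mM MgCl2, Sfp (15 nM) modified BHQ-2-YbbR (12.5 uM) using rhodamine-CoA (5 uM). Two reads 30 minutes apart at 525/598 nm yielded each well's rate.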
G9a block: G9a (human) methyltransferase inhibition. G9a H3K9 monomethylation, AlphaScreen, 2 h. Potency, µM (top dose mostly 102 µM), inactives show at the highest dose activity, negative = inhibition, actives largely listed as inhibitors. 350,000 compounds, 8.8% hits; also: % is scaled to controls: 0 for no effect and ±100 for the full control effect; nearly all actives have a fitted effect of over 75% in size
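Enzyme 20 nM + cpd, 15 min RT; add b-H3K9 pep 500 nM / SAM 20 uM; 2 h RT; anti-H3K9me1 Ab 0.5 ug/mL + SA donor / anti-rabbit acceptor beads 20 ug/mL each, 10 min; AlphaScreen read.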
JMJD2A Tudor inh: JMJD2A Tudor domain (human) inhibition | O75164 | Potency, µM (top dose mostly 114 µM), without a hit: at the top dose activity change, negative = inhibition, most hits filed as inhibitors | AlphaScreen JMJD2A-Tudor / H3K4me3 peptide binding | 390,000 compounds, 4.4% hits; also: % is scaled to controls: 0 for no effect and ±100 for the full control effect; nearly all actives have a fitted effect of over 50% in size
HP1b binding inh: inhibitors of HP1-beta chromodomain binding to methylated histone tails; P83916; AlphaScreen HP1-beta / biotin-H3K9me3 peptide binding; Potency, µM (titrated, usually from 114 µM), without a hit: top-dose activity change, negative = inhibition, actives largely listed as inhibitors; 390,000 compounds, 0.56% hits; also: nearly all actives have a fitted effect of over 70% in size
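HP1-beta protein (50 nM final) preincubated 30 min at room temperature with biotinylated H3(1-18)K9me3 peptide (50 nM) in PBS pH 7.4, 0.01% Tween-20, then compound added for 30 min. AlphaScreen streptavidin donor/nickel chelate acceptor beads (10 ug/mL final), 30 min dark, luminescence read.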
BAZ2B inh: blocks human BAZ2B. Q9UIF8. AlphaScreen BAZ2B-H3K14Ac peptide displacement. Potency, µM (titrated, usually from 114 µM), for the others: at the top dose activity change, negative = inhibition, hits mostly inhibitors. 360,000 compounds, 4.4% hits. AID 504333; also: % is scaled to controls: 0 for no effect and ±100 for the full control effect; nearly all actives have a fitted effect of over 60% in size
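AlphaScreen luminescence quantifies BAZ2B engagement of H3K14Ac peptide; the protein and biotinylated peptide are both at 50 nM final, buffer PBS pH 7.4 with 0.01% Tween-20, all steps at room temperature.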
An asterisk follows results filed as active; [ ] = another dose, or the depositor's remark. The list is not random: actives were taken first. Their share in the collection is about 12%. Calls follow the shape of the dose curve; as a rule, active = well fitted curve in the direction sought with a large enough effect; inconclusive = small, poorly fitted or top-dose-only effect, or another doubt; inactive = no such curve, though single readings can be large; an effect the other way counts as inactive or inconclusive. Potency is read from the fitted curve at half-maximal effect.

`Cc1cccc(C2C3=C(Nc4[nH]n(-c5ccccc5)c(=O)c42)c2ccccc2C3=O)c1` (stereo not given) gave L3MBTL1 block -28%, Sfp inh -16%, G9a block 20µM*, JMJD2A Tudor inh 35µM*, HP1b binding inh inconclusive and BAZ2B inh 32µM*.
`CCc1ccc(-c2nc(CS(=O)CC(=O)NC3CCCCCC3)c(C)o2)cc1` (stereo not given) gave Sfp inh 50µM*, JMJD2A Tudor inh -22%, HP1b binding inh 20% and BAZ2B inh -25%.
`COC(=O)C1Cc2c([nH]c3ccccc23)C(C(C)C)N1` (stereo not given) gave Sfp inh -3%, G9a block 45µM*, JMJD2A Tudor inh -2%, HP1b binding inh 20% and BAZ2B inh -13%.
FC(F)(F)c1ccccc1NC(=S)NN=C1CCCCCC1 was read as L3MBTL1 block -9%, Sfp inh -71%, G9a block 8.9µM*, JMJD2A Tudor inh 50µM*, HP1b binding inh -16% and BAZ2B inh 50µM*.
COc1ccc(-n2c(Cc3cccn3C)nnc2SCC(=O)Nc2cccc(F)c2)cc1 was read as L3MBTL1 block -20%, Sfp inh -15%, G9a block inconclusive, JMJD2A Tudor inh inconclusive, HP1b binding inh 8% and BAZ2B inh inconclusive.
Screening CCCNC(=O)N1N=C(c2ccc(N)cc2)c2cc3c(cc2C1C)OCO3 (stereo not given) returned Sfp inh -15%.
`CSCC[C@H](NC(=O)[C@H](Cc1ccc(OS(=O)(=O)O)cc1)NC(=O)[C@@H](N)CC(=O)O)C(=O)NCC(=O)N[C@@H](Cc1c[nH]c2ccccc12)C(=O)N[C@@H](CCSC)C(=O)N[C@@H](CC(=O)O)C(=O)N[C@@H](Cc1ccccc1)C(N)=O` gave Sfp inh -14%.
CC12CCC(C(=O)N(CSC(=S)N/N=C\c3ccccc3O)C1=O)C2(C)C (stereo not given) was read as L3MBTL1 block 5.6µM*, Sfp inh 38%, G9a block 4.5µM*, JMJD2A Tudor inh 40µM*, HP1b binding inh -15% and BAZ2B inh 2.8µM*.
`CCOC(=O)c1ccc(NC2=CC(c3ccc(O)c(OCC)c3)N(c3ccc(C(=O)OCC)cc3)C2=O)cc1` (stereo not given) gave G9a block -2%[59 µM], JMJD2A Tudor inh -9%, HP1b binding inh 12% and BAZ2B inh -16%.
For Cc1cc(N2CCOCC2)ccc1/C=C1\SC(=O)N(C(C)C)C1=O the results were L3MBTL1 block 8%, Sfp inh -17%, G9a block 36%[12.7 µM], JMJD2A Tudor inh -12%, HP1b binding inh 18% and BAZ2B inh -10%.
For CC(C)C(=O)Nc1sc2c(c1C#N)CCCCC2 the results were L3MBTL1 block -2%, Sfp inh 32µM*, G9a block -31%[59 µM], JMJD2A Tudor inh -12%, HP1b binding inh 7% and BAZ2B inh 9%.
Screening Cc1cc(C(F)(F)F)nn1Cc1n[nH]c(=S)n1-c1cccc(Cl)c1 returned L3MBTL1 block -5%, Sfp inh -8%, G9a block 25µM*, JMJD2A Tudor inh inconclusive, HP1b binding inh 34% and BAZ2B inh -2%.
O=C(Nc1ccccc1N1CCCC1)c1ccc2c(c1)OCO2 was read as L3MBTL1 block -14%, Sfp inh 0%, G9a block 45µM*, JMJD2A Tudor inh -17%[57.1 µM], HP1b binding inh 22% and BAZ2B inh -39%.
Screening Cc1ccc(S(=O)(=O)N(CC(=O)NCc2ccco2)C2CCCCC2)cc1 returned L3MBTL1 block inconclusive, Sfp inh -15%, G9a block inconclusive, JMJD2A Tudor inh -23%, HP1b binding inh 9% and BAZ2B inh -34%.
Screening CCOc1ccc(CCNC(=O)c2cc3c(=O)[nH]c4ccc(C)cc4c3s2)cc1OCC returned G9a block 3%[59 µM], JMJD2A Tudor inh -21%, HP1b binding inh 20% and BAZ2B inh -17%.
Screening COc1ccc(-c2cc(OC(=O)c3cccc(Cl)c3)c3c(C)oc(C)c3c(=O)c2)cc1OC returned G9a block inconclusive, JMJD2A Tudor inh inconclusive, HP1b binding inh -17% and BAZ2B inh 50µM*.
Cc1ccn2c(-c3csc(NCc4ccco4)n3)c(C)nc2c1 was read as L3MBTL1 block -8%, Sfp inh inconclusive, G9a block 45µM*, JMJD2A Tudor inh 100µM*, HP1b binding inh -30% and BAZ2B inh inconclusive.
Screening CC(=O)C(Cl)C(=O)Nc1ccccc1 (stereo not given) returned L3MBTL1 block 2%, Sfp inh inconclusive, G9a block 45µM*, JMJD2A Tudor inh -3%, HP1b binding inh 62% and BAZ2B inh -3%.
Cc1cccnc1NC(=O)Nc1cccs1 was read as Sfp inh -14%, G9a block -8%, JMJD2A Tudor inh -15%, HP1b binding inh 25% and BAZ2B inh 6%.
`COc1ccc(C(=O)Nc2ccc(N3CCN(Cc4ccccc4)CC3)cc2)cc1` gave L3MBTL1 block inconclusive, Sfp inh -2%, G9a block -7%[59 µM], JMJD2A Tudor inh -3%, HP1b binding inh 12%[57 µM] and BAZ2B inh 2%.
Screening COc1ccc(C2Nc3ccccc3C(=O)N2Cc2ccccc2)cc1COc1ccccc1OC (stereo not given) returned JMJD2A Tudor inh -21%.
For COc1ccc(NC2CCCN(C(=O)CCn3cccn3)C2)cc1 (stereo not given) the results were Sfp inh 17%, G9a block -1%, JMJD2A Tudor inh -16%, HP1b binding inh 18% and BAZ2B inh -20%.
Screening CCOC(=O)Cc1csc(NS(=O)(=O)c2ccccc2)n1 returned L3MBTL1 block 6%, Sfp inh 24%, G9a block 9%, JMJD2A Tudor inh -16%, HP1b binding inh 18% and BAZ2B inh -4%[57.1 µM].
Screening CS(=O)(=O)c1ccc2c(c1)sc1nc(=O)c(/C=C3/C=CC(=O)C(O)=C3)c(N)n12 returned L3MBTL1 block inconclusive, Sfp inh 32µM*, G9a block 5µM*, JMJD2A Tudor inh 7.1µM*, HP1b binding inh 16µM* and BAZ2B inh 14µM*.
CCn1c(SCC(=O)NCc2ccco2)nnc1-c1ccncc1 was read as L3MBTL1 block -10%, Sfp inh 11%, G9a block -29% and BAZ2B inh -25%.
Screening N[C@@H](Cc1ccc(O)cc1)C(=O)O returned Sfp inh -6% and G9a block 3%[59 µM].
`Cc1ccc(N2C(=O)c3ccccc3C2Nc2ccc(S(=O)(=O)N3CCCCC3)cc2)nc1` (stereo not given) gave Sfp inh 2%, G9a block inconclusive, JMJD2A Tudor inh -29%, HP1b binding inh 14% and BAZ2B inh 1%.

Source: PubChem
